The entries come from a sample that favours hits as a whole.
Pf Dd2 growth: Plasmodium falciparum Dd2 growth inhibition; AID 1347417; 4.3% of 120,000 active; P. falciparum Dd2 growth, SYBR Green, 72 h; Potency, µM (top dose mostly 28.9 µM), for inactives: top-dose activity, negative = inhibition, usual class: inhibitors; active means well fitted inhibition curve with a large enough effect;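 further: plate controls were DMSO vehicle for no effect and reference drug for full effect; nearly all actives have a fitted effect of over 65% in size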
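Infected erythrocytes (Dd2, 0.3% parasitemia, 2.5% hematocrit final) are added to compound in RPMI-1640/Albumax II medium, grown 72 h at 37C in low oxygen, then lysed with saponin/Triton-X containing SYBR Green and read by fluorescence.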
* hit, by the source's call; i = inactive; ! = not confirmed by another sample; [ ] = remark or other dose. Potency means the concentration at half of the fitted maximal effect.

SMILES | Pf Dd2 growth
O=C(Cc1ccccc1Br)N1CCCN(c2cc(-c3ccc(F)cc3)[nH]n2)CC1 | -3%
COc1cc(SC)ccc1C(=O)N[C@H]1CCN2C(=O)[C@@H](CC(=O)O)NC(=O)[C@@H]2C1 | i
Cc1nn2c(c1-c1ccnn1C(C)C)N(C(=O)COc1ccccc1C(N)=O)CCC2 | -11%[44.1 µM]
COc1ccc(CN2C=C(C(=O)OCc3noc(C)n3)C(C)=NS2(=O)=O)cc1 | 14%
CCCCC(=O)N1CC(=O)Nc2ccc(F)cc2C1c1ccc(F)cc1 (stereo not given) | 7.9µM*
N#Cc1cccc(-c2cn3c(n2)N(C(=O)C2CCCO2)CCC3)c1 (stereo not given) | i
CCCNC(=O)N1CCC(c2nc(CCOc3cccc(C)c3)no2)C1 (stereo not given) | i
COC(=O)CNC(=O)C1=NOC2CN(C(=O)c3ccn(C)n3)CC12 (stereo not given) | 17%
CCOc1cccc(-c2nc(C(=O)Nc3ccc(OC)cc3)cs2)c1 | 24%
CCN1CCCC(c2nc3ccc(C)cc3c(=O)[nH]2)C1 (stereo not given) | -17%[44.1 µM]
COCC(=O)N[C@@H]1CN(C(=O)CCCc2ccccc2)CC[C@@H]1c1nc(C)no1 | i[5.79 µM]
CCOc1ccccc1NC(=O)CSc1c2c(nc3ccc(Cl)cc13)CCCC2 | i
COc1ccc(C(=O)N2CCC3(C2)C(=O)N(Cc2ccccc2)c2ccccc23)cc1 (stereo not given) | i
Cc1ccc(-n2c(C3CCN(C(=O)c4cccc(N(C)C)c4)CC3)n[nH]c2=O)cc1 | i
CCS(=O)(=O)N(C1CC1)C1CCOC2(CCN(C(=O)CCCc3ccccc3)CC2)C1 (stereo not given) | i
O=C1CO[C@H]2CN(Cc3ccccc3)C[C@H]2N1Cc1cccnc1 | -30%[44.1 µM]
COc1ccc(CNC(=O)c2c(Nc3ccc(OC)cc3OC)sc(C(=O)c3ccc(Cl)cc3)c2N)cc1 | i
Cc1cccc(C(=O)NCCC2CCN(C(=O)Nc3ccc(F)cc3)CC2)c1 | -18%
Cc1cc(C)n(-c2ccc(F)cc2CN2CCCC(CO)(Cc3ccccc3)C2)n1 (stereo not given) | 8.9µM*
Nc1nc(CC(=O)N2CCCC(CNC(=O)c3ccc(F)cc3)C2)cc(=O)[nH]1 (stereo not given) | -20%
CC(=O)NCCC(=O)N1Cc2ccccc2CC2(CCCN2CC2CCCCC2)C1 (stereo not given) | 8.9µM*
Cn1ccnc1C(=O)N1CCCCCNC(=O)[C@H]2C[C@H](C(=O)N3CCc4ccccc4C3)C[C@H]21 | -25%
COc1cc2c(cc1OC)C(COc1cccc(C(F)(F)F)c1)N(C(=O)c1ccc(S(=O)(=O)N3CCCC3)cc1)CC2 (stereo not given) | 7.9µM*
CCC1CN(CCNC(=O)Cc2c(F)cc(F)cc2F)Cc2cc(OC)ccc2O1 (stereo not given) | -19%
COc1ccc(-c2nc(-c3ccccc3)nc3c2CN(C(=O)c2ccccc2C)CC3)cc1 | 10µM*
SMILES | Pf Dd2 growth
CS(=O)(=O)N1CCn2cc(C(=O)Nc3ccc(Cl)cc3Cl)nc2C1 | -4%
Cc1cc(C)c(NC(=O)CN2C(=O)c3cccnc3Sc3ccccc32)c(C)c1 | -27%
COc1ccc(CC(=O)NCc2cccc(SC)c2)cc1 | -32%
COc1ccc(N2CCN(C(=O)[C@H]3CCC[C@H]3NC(=O)c3cnc(C)cn3)CC2)cc1 | -17%
NC1CC(c2cc(NCCN3N=C(c4ccccc4)CCC3=O)ncn2)C1 (stereo not given) | 5%
Cc1ccn2c(C(=O)NCc3cccnc3N3CCN(C)CC3)c(C)nc2c1 | -10%
Cc1ccc(CN2CCc3oc(C)c(C(=O)N4CCSCC4)c3C2)cc1 | 10µM*
Cn1ccnc1CN1C(=O)NC2(CCNCC2)C1=O | 2%
Cc1ccc2nc(CO[C@H]3CN(C(=O)c4ccccc4)C[C@H]3F)[nH]c2c1 | i
O=C1c2cc(N3CCOCC3)nc(-c3cccc(O)c3)c2CN1CC(F)(F)F | 2.8µM*
O=C(Nc1ccc2ncnc(N3CCCC3)c2c1)c1ccc(F)cc1Cl | i
CN(C)C[C@H]1O[C@H](Cc2cc(-c3cccc(O)c3)on2)CC[C@@H]1O | i
NC(=O)C1CCN(c2cc(-c3noc([C@@H]4CCCN4Cc4ccc(Cl)cc4)n3)ccn2)CC1 | -23%
Cc1cccc(OCC2(CNS(=O)(=O)c3ccc(F)cc3)C[C@@H](O)[C@@H](O)C2)n1 (stereo not given in full) | -24%
Cc1ccc(NC(=O)c2ccc(N(Cc3ccccc3)S(C)(=O)=O)cc2)cc1 | 6.3µM*
Cc1ncc2c(c1CNC(=O)c1ccccc1OC(F)F)CCNC2 | -6%
Cc1ccc(NC(=O)C(=O)NCC(c2ccc3c(c2)OCO3)N2CCN(c3ccccc3)CC2)cc1 (stereo not given) | -2%
CCC1=Nc2cc(C(=O)NC(C)c3ccccc3)ccc2Sc2ccc(Cl)cc21 (stereo not given) | 8.9µM*
CCOc1ccc(Nc2nc(-c3cccc(Cl)c3)c3c(n2)-c2ccccc2OC3)cc1 | 10µM*
COCC(=O)NC1(Cc2cc(-c3ccc(OC)cc3)on2)COC1 | -3%[44.1 µM]
Cc1ccccc1-c1nc(C2CC(=O)N(c3ccc(F)c(Cl)c3)C2)no1 (stereo not given) | 67%
C[S+](=O)([O-])c1ccc(-c2ncc3c(n2)OCCN(c2ccccc2)C3=O)cc1 | -2%[44.1 µM]
CCNC(=O)O[C@@H]1CO[C@H]2[C@@H]1OC[C@@H]2NC(=S)Nc1ccc(N(C)C)cc1 | i
O=[S+]1([O-])NCC2(CCCN(Cc3cccc4ccccc34)C2)Nc2ccccc21 (stereo not given) | -6%
CCn1nccc1C(=O)N1CCCC2(C=Cc3ccccc3O2)CC1 (stereo not given) | -14%
SMILES | Pf Dd2 growth
Cc1nn(-c2ccccc2)c2nc(C3CC3)cc(C(=O)Nc3cccc(F)c3)c12 | 10µM*
Cc1ccc(S(=O)(=O)N2C[C@@H](F)C[C@H]2C(=O)N2CCc3ccccc3C2)cc1Cl | 20%
COc1ccc(-c2cc(-c3ccc(F)cc3)cn3cncc23)cc1 | 3.2µM*
O=C(NC1CC1)C1CN(c2ccc(F)cc2)C(=O)N1 (stereo not given) | -2%[44.1 µM]
O=C1COc2ccc(Nc3ccccc3)nc2CN1CCOc1ccccc1 | -9%[44.1 µM]
Cc1cccc(Nc2nc(N)nc(CN3CC[C@@](O)(C4CCC4)[C@H](C)C3)n2)c1 | 8.9µM*
COCC(=O)N[C@@H]1CN(C(=O)c2ccc(F)cc2)CC[C@@H]1CO | 14%
CSc1cccc(N2C(=O)[C@@H]3C[C@@H](NC(=O)c4cccn4C)CCN3C2=O)c1 | 10µM*
Cc1ccc(C(=O)N2CCC3(CC2)NC(=O)N(Cc2ccccc2)C3=O)cc1 | 41%
COc1ccccc1OCCn1c(NC(=O)c2ccccc2Cl)nc2ccccc21 | -9%
O=C(c1cccc(OC(F)(F)F)c1)N1CCCC1c1nncn1Cc1ccncc1 (stereo not given) | -1%
CC(C)(C)OC(=O)N1CCC(c2c(C(=O)Nc3ccc4c(c3)OCCO4)cnn2-c2ccc(Cl)cc2)CC1 | 7.1µM*
CCn1ncc(N2CCCC(CC(=O)N3CCN(c4ccccn4)CC3)C2)cc1=O (stereo not given) | -20%
Cc1c(C(=O)N(Cc2cccc(Cl)c2)Cc2ccco2)oc2ccccc12 | 3%
COc1ccc(NC(=O)c2nc(S(C)(=O)=O)ncc2N(Cc2ccc(C)cc2)Cc2ccco2)cc1Cl | 10µM*
Cc1ccc(-c2nnn3c2nc(N2CCC(C)CC2)c2ccccc23)cc1 | -11%
COc1ccc(C)cc1NC(=O)N(Cc1ccc(C)o1)C1CCN(C(C)=O)CC1 | -17%
CCOC(=O)C1=C(C)N=C2SC=C(CC(=O)N3CCCC3)N2C1c1cccc(C)c1 (stereo not given) | i

From PubChem
